Assay results published in PubChem BioAssay (EPA / NIEHS).
“And” between values parts separate entries of the source, which are not always exact repeats. Identical values can stand only once. Results filed as inconclusive are left out. More than one record can exist for a structure, and the calls need not agree. The source made the active and inactive calls. How the source made its calls, unless noted: active means hit-call score of the fitted dose curve at least 0.9, where 1 is the maximum; inconclusive means response in the unintended direction; inactive means score below 0.9.

Columns and labels:
[1] = biological target: rat Serotonin Transporter (SERT), Slc6a4 (gene 25553) (UniProt P31652); test: NVS_TR_rSERT: NovaScreen (NVS) Transporter Assay for rat Serotonin Transporter (SERT) (AID 2283375)
In short: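 Rat forebrain membranes; radioligand displacement at SERT read by filter-based scintillation counting, 1 h after dosing. Screened in duplicate at 25 uM, actives then run in concentration series; loss of signal versus DMSO baseline.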

[2] = biological target: human Norepinephrine Transporter (NET), SLC6A2 (gene 6530) (UniProt P23975); test: NVS_TR_hNET: NovaScreen (NVS) Transporter Assay for human Norepinephrine Transporter (NET) (AID 2283377);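 further: displacement of radioligand from human NET seen as loss of scintillation signal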
In short: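 Cell-free radioligand binding using CHO-derived membrane protein expressing human NET, read by filter scintillation counting 1 h after dosing; loss of signal vs DMSO. Initial duplicate screen at 25 uM, actives retested in concentration series.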

[3] = biological target: Estrogen receptor beta (Homo sapiens) (UniProt Q92731); test: OT_ER_ERbERb_1440: Odyssey Thera (OT) 24-hour HEK293T Protein-Complementation Assay for Estrogen Receptor-beta/-beta Homodimer (AID 2283380);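 further: scored as signal increase over DMSO baseline for both agonists and antagonists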
In short: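 HEK293T cells stably expressing ER beta LBD (aa 310-547) homodimer fragment-complementation reporter, dosed 24 h. Cells formaldehyde-fixed, Draq5-stained; gain in nuclear (agonist) or nuclear plus cytoplasmic (antagonist) fluorescence versus DMSO read by laser scanning cytometry.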

[4] = biological target: Estrogen receptor (Homo sapiens) (UniProt P03372); test: OT_ERa_GFPERaERE_0480: Odyssey Thera (OT) 8-hour HeLa Transcription Induction Assay for Estrogen Receptor (AID 2283381; active means hit-call score of the fitted dose curve at least 0.9, where 1 is the maximum; inactive means score below 0.9)
In short: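 Cells (HeLa) receive compound; after 8 h, reporter fluorescence is imaged and quantified by high-content analysis. Gain-of-signal relative to DMSO gives the endpoint.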

[5] = biological target: Estrogen receptor (Homo sapiens) (UniProt P03372); test: OT_ERa_GFPERaERE_0120: Odyssey Thera (OT) 2-hour HeLa Transcription Induction Assay for Estrogen Receptor (AID 2283382)
In short: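 Measures ESR1 pathway reporter gain-of-signal in HeLa cells after a 2-hour treatment, detected as fluorescent protein induction by microscopy, DMSO as baseline.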

[6] = biological target: Bile acid receptor (Homo sapiens) (UniProt Q96RI1); test: OT_FXR_FXRSRC1_0480: Odyssey Thera (OT) 8-hour HEK293T Protein-Complementation Assay for Farnesoid X receptor/SRC-1 Co-activator (AID 2283383)
In short: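 Co-activator recruitment to FXR was measured in living HEK293T cells, where interaction of the two fused partners restored an active fluorescent reporter. Signal gain after 8 h treatment was referenced to DMSO.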

[7] = biological target: Bile acid receptor (Homo sapiens) (UniProt Q96RI1); test: OT_FXR_FXRSRC1_1440: Odyssey Thera (OT) 24-hour HEK293T Protein-Complementation Assay for Farnesoid X receptor/SRC-1 Co-activator (AID 2283384)
In short: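 Cell-based binding reporter: interaction of FXR with SRC-1 brings reporter fragments together, giving a fluorescence signal read 24 h after dosing of HEK293T cells.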

[8] = biological target: Agonist Androgen Response Element (ARE), AR (gene 367) (UniProt P10275); test: OT_AR_ARELUC_AG_1440: Odyssey Thera (OT) 24-hour CHO-K1 Luciferase Assay for Agonist Androgen Response Element (ARE) (AID 2283379)
In short: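 CHO-K1 cells carrying an ARE-driven luciferase reporter were exposed to compounds for 24 h. Luminescence was then read after adding a D-luciferin/ATP mix, and activity was scored as a gain in signal over DMSO vehicle.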

[9] = biological target: Retinoic acid receptor RXR-alpha (Homo sapiens) (UniProt P19793); test: OT_NURR1_NURR1RXRa_0480: Odyssey Thera (OT) 8-hour HEK293T Protein Complementation Assay for Nurr1/retinoid X receptor (RXR) (AID 2283385)
In short: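 Compounds are applied to HEK293T cells carrying Nurr1 and RXRα linked to reporter fragments. After 8 h, fluorescence intensity reports heterodimer formation, with DMSO as baseline.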

Bile acid receptor (Homo sapiens), sequence (Q96RI1 whole entry, looked up, the tested form may be a part): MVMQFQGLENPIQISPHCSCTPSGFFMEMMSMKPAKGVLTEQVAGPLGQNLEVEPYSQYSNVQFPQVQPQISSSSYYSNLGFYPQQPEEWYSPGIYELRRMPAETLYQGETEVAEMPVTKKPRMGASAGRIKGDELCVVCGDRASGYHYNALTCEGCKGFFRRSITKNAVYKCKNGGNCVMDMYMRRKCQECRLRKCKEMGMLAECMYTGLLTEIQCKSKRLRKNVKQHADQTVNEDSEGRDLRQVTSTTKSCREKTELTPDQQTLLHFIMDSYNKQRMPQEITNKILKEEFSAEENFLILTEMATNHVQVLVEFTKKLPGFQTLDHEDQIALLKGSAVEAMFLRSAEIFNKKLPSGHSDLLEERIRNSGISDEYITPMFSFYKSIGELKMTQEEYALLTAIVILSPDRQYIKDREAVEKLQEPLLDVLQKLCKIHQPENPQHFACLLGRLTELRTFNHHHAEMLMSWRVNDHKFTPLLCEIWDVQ
Agonist Androgen Response Element (ARE), AR (gene 367), sequence (P10275 whole entry, looked up): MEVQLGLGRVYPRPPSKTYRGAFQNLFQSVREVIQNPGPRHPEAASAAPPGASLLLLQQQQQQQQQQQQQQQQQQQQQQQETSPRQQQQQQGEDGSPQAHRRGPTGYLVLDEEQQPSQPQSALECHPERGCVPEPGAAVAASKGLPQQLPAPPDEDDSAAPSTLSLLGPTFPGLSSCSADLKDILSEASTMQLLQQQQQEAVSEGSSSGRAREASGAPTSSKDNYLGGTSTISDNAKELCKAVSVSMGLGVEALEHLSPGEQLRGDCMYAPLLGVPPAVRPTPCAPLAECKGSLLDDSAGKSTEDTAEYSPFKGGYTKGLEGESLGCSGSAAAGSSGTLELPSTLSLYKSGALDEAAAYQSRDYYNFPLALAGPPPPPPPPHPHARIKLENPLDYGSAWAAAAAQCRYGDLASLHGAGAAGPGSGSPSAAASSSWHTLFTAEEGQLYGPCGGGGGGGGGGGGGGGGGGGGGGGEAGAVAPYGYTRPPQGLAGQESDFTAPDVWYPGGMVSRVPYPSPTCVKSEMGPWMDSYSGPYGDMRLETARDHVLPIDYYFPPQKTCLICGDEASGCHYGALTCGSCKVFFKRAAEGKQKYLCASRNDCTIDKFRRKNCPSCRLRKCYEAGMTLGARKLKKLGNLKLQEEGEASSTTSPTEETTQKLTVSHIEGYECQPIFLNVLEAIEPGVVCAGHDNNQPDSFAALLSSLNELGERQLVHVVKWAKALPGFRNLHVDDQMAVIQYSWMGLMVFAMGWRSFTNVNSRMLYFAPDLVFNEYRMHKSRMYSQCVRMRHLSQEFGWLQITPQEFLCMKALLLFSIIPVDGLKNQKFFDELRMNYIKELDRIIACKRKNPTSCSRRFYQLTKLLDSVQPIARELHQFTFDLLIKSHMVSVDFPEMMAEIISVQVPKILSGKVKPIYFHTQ
Estrogen receptor beta (Homo sapiens), sequence (Q92731 whole entry, looked up, the tested form may be a part): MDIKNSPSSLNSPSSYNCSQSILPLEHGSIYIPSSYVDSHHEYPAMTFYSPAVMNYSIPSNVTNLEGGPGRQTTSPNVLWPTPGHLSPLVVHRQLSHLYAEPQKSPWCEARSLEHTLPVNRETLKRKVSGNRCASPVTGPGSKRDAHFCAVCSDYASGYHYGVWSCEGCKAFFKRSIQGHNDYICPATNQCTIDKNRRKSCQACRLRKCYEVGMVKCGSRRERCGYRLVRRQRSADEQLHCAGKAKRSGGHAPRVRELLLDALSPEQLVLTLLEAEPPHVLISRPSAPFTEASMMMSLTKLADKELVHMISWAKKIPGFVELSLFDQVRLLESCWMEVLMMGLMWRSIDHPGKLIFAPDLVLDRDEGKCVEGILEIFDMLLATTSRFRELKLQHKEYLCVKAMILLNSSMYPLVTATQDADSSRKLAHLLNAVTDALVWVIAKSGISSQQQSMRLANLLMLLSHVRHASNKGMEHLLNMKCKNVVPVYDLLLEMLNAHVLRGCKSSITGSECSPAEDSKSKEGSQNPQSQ
Estrogen receptor (Homo sapiens), sequence (P03372 whole entry, looked up): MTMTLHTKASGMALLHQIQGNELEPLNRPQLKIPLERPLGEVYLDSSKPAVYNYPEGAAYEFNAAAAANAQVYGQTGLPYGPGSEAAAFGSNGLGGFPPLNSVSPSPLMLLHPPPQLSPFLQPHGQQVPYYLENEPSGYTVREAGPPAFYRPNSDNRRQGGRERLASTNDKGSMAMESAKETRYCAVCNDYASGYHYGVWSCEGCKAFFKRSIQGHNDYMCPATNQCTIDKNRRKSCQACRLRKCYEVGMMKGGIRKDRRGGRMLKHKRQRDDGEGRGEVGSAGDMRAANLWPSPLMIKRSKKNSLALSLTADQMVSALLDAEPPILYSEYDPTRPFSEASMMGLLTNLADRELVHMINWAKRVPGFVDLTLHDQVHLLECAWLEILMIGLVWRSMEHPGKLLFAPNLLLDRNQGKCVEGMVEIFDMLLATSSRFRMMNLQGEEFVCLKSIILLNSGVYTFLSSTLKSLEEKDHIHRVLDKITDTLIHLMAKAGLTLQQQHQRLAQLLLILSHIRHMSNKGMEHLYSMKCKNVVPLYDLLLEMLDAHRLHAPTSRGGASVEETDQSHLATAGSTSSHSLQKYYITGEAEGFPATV
Retinoic acid receptor RXR-alpha (Homo sapiens), sequence (P19793 whole entry, looked up, the tested form may be a part): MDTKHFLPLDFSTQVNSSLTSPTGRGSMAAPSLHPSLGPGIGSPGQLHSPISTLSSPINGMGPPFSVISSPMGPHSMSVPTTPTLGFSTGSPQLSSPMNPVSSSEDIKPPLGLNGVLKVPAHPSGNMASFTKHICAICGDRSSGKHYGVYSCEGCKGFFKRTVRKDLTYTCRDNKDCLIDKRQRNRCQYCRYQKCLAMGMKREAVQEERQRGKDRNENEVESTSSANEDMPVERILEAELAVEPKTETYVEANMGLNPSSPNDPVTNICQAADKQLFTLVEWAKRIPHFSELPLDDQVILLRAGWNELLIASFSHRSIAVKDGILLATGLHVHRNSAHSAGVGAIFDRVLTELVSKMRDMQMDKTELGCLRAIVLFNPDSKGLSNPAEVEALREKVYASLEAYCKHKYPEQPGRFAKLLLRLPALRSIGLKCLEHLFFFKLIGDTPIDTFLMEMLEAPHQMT
human Norepinephrine Transporter (NET), SLC6A2 (gene 6530), sequence (P23975 whole entry, looked up): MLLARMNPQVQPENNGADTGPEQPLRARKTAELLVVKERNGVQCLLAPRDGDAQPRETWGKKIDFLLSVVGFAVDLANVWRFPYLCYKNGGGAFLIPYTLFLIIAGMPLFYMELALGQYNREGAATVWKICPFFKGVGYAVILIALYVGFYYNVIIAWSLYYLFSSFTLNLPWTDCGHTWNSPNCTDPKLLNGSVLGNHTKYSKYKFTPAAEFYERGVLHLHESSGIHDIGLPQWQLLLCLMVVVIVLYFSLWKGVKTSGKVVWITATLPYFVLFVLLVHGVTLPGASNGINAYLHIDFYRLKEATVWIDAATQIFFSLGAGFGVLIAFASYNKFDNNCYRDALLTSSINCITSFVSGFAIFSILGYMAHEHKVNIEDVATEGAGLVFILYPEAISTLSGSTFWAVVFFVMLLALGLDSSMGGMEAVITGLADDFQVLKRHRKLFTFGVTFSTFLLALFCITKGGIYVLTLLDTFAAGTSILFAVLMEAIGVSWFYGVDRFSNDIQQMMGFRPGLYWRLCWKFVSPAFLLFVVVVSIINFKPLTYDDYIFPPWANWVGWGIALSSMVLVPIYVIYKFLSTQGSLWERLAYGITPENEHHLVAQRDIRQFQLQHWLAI
rat Serotonin Transporter (SERT), Slc6a4 (gene 25553), sequence (P31652 whole entry, looked up): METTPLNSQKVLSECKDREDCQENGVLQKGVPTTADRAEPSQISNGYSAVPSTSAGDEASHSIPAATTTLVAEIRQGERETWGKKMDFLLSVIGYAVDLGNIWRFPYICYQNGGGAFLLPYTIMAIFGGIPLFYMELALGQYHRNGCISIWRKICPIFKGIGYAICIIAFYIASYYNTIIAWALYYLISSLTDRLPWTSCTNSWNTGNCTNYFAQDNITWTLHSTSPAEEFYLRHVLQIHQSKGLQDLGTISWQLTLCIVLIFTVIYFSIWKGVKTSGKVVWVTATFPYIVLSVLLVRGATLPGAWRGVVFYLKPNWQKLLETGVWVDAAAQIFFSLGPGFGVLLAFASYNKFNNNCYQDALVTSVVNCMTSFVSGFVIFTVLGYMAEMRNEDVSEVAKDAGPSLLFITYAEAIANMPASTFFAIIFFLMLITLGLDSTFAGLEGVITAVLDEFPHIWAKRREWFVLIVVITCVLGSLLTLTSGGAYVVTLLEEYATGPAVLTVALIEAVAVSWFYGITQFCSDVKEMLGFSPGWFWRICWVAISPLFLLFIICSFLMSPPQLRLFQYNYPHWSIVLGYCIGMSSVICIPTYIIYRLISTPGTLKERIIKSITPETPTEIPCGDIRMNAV

In the case of O=C(N[C@@H](c1ccccc1)[C@@H]1CCCCN1)c1cccc(C(F)(F)F)c1Cl, the AC50 [1] is reported as 7.98 µM (active), the AC50 [2] is reported as 8.04 µM (active) and the outcome [3] is reported as “inactive”. For the same compound, the outcome [4] was “inactive”, the outcome [5] was “inactive” and the AC50 [6] was 31.6 µM (active). For the same compound, the AC50 [7] was 11.4 µM (active).
With O=C(NS(=O)(=O)/C=C/c1cccs1)c1ccc(F)cc1Br the outcome [8] was “inactive”, the outcome [4] was “inactive” and the outcome [5] was “inactive”. The outcome [6] was “inactive”, the AC50 [7] was 1.72 µM (active) and the AC50 [9] was 29.6 µM (active).
O=C1OC(c2ccc(O)cc2)(c2ccc(O)cc2)c2ccccc21 was tested, and the outcome [8] was “inactive”, the AC50 [3] was 11.9 µM (active) and the outcome [9] was “inactive”.
For C#CC(O)C(CC)CCCC (configuration not stated), the outcome [8] was “inactive” and the AC50 [9] was 28.8 µM (active).
NCCOCCOCCN was tested, and the outcome [8] was “inactive” and the outcome [9] was “inactive”.
For C=CCCCCCCCCCCCC, the outcome [8] was “inactive”, the outcome [6] was “inactive” and the outcome [7] was “inactive”. The outcome [9] was “inactive”.
CCCCCCC(C=O)=Cc1ccccc1 was tested, and the outcome [3] was “inactive”, the AC50 [6] was 50 µM (active) and the outcome [7] was “inactive”. For the same compound, the AC50 [9] was 73.4 µM (active).
CCCCC(CC)CO (configuration not stated) was tested, and the outcome [3] was “inactive”, the outcome [6] was “inactive” and the outcome [7] was “inactive”. The outcome [9] was “inactive”.
For CC(C)(O)c1ccc(CNC(=O)c2cccnc2Oc2ccc(F)cc2)cc1, the outcome [3] was “inactive”.
O=[Si]=O was tested, and the outcome [3] was “inactive”, the outcome [4] was “inactive” and the outcome [5] was “inactive”.
For O=C1CCCCC1, the outcome [8] was “inactive”, the outcome [4] was “inactive” and the outcome [5] was “inactive”.
In the case of CCOCCOCCO, the outcome [8] is reported as “inactive” and the outcome [9] is reported as “inactive”.
With COc1ccc(C(=O)Nc2nc3ccccc3c(NCc3ccccc3)c2C#N)cc1 the outcome [3] was “inactive”, the outcome [4] was “inactive” and the outcome [5] was “inactive”. For the same compound, the outcome [6] was “inactive”, the AC50 [7] was 14.4 µM (active) and the AC50 [9] was 9.26 µM (active).
For CC(=O)OC1CC(C)OC(C)O1 (configuration not stated), the outcome [3] was “inactive” and the outcome [6] was “inactive”.
For CCCCCCC(CCCCCCCCCCC(=O)OCC(COC(C)=O)OC(C)=O)OC(C)=O (configuration not stated), the outcome [4] was “inactive”, the outcome [5] was “inactive” and the outcome [6] was “inactive”. The outcome [7] was “inactive” and the outcome [9] was “inactive”.
With O=C(Oc1ccccc1)c1cccc(C(=O)Oc2ccccc2)c1 the outcome [8] was “inactive”, the AC50 [6] was 72 µM (active) and the outcome [7] was “inactive”. For the same compound, the AC50 [9] was 75.2 µM (active) and 79.8 µM (active).
With CC(C)c1cccc(C(C)C)c1 the outcome [4] was “inactive”, the outcome [5] was “inactive” and the outcome [6] was “inactive”. The outcome [9] was “inactive”.
CCCCCCCCCC[N+](C)(C)[O-] was tested, and the outcome [8] was “inactive”, the outcome [4] was “inactive” and the outcome [5] was “inactive”.
In the case of Cc1ccc(C(C)(C)C)c(O)c1, the outcome [4] is reported as “inactive”, the outcome [5] is reported as “inactive” and the AC50 [6] is reported as 60.6 µM (active). The AC50 [7] was 80.5 µM (active), the AC50 [9] was 75 µM (active) and the outcome [9] was “inactive”.
With NC=O the outcome [3] was “inactive”.
COC(=O)CCC(=O)OC was tested, and the outcome [4] was “inactive”, the outcome [5] was “inactive” and the outcome [6] was “inactive”. The outcome [7] was “inactive” and the outcome [9] was “inactive”.
For CC(N)=O, the outcome [3] was “inactive”.
In the case of CC1(C)C(=O)NC(=O)N1CO, the AC50 [3] is reported as 57.3 µM (active), the outcome [4] is reported as “inactive” and the outcome [5] is reported as “inactive”. The outcome [9] was “inactive”.
C/C=C/C=C/C(=O)O was tested, and the outcome [3] was “inactive”.
For O=C(O)CC(O)(CC(=O)O)C(=O)O, the outcome [4] was “inactive” and the outcome [5] was “inactive”.
With CCCCOC(=O)CCCCC(=O)OCCCC the outcome [3] was “inactive”.
With CC(=O)OCC(COC(C)=O)OC(C)=O the outcome [3] was “inactive”.
In the case of CCCCc1nc2cccnc2n1Cc1ccc(-c2ccccc2-c2nnn[nH]2)cc1, the outcome [3] is reported as “inactive”, the outcome [4] is reported as “inactive” and the outcome [5] is reported as “inactive”. For the same compound, the AC50 [6] was 60.8 µM (active), the AC50 [7] was 78.2 µM (active) and the AC50 [9] was 15.4 µM (active).
For CCCCCCCCCCCCCCCCO, the outcome [3] was “inactive”, the outcome [4] was “inactive” and the outcome [5] was “inactive”. For the same compound, the outcome [9] was “inactive”.
